Assay results reported in PubChem BioAssay (Tox21).
Records with an inconclusive call do not appear. Where a call stands in place of a potency, no number is given. Activity calls are given as the source filed them. Calls come from the whole dose curve; as a rule, active = well fitted activation curve with a large enough effect in the repeat runs; inconclusive = weak or mixed curves; inactive = flat fitted curve, though single readings scatter.

Assay: A CellTox Green Cytotoxicity Assay to monitor cytotoxicity in HepG2 cells - 32 hour (AID 1224883); note: nearly all actives have a fitted effect of over 50% in size
Conditions: CellTox Green fluorescence; series mostly up to 76.8 µM
Excerpt: National Center for Advancing Translational Sciences [NCATS]
NIH Chemical Genomics Center [NCGC]
U.S. Environmental Protection Agency [EPA]
National Institutes of Environmental Health Sciences [NIEHS]
National Toxicology Program [NTP]
Cell-based models are critical for drug discovery. Determining the natural cytotoxic effects resulting from test compounds is an essential research activity. A CellTox Green Cytotoxicity Assay to monitor cytotoxicity in real time of continues cell culture during 40 hours of the compound treatment was used to screen Tox21 10K library compounds in HepG2 cells. CellTox Green Cytotoxicity Assay is a nonlytic, homogeneous, biofluorescent method to measure cytotoxicity in cell culture after experimental manipulation. The assay system uses a proprietary asymmetric cyanine dye that is excluded from viable cells but preferentially stains the dead cell's DNA. […] Viable cells produce no appreciable increases in fluorescence. Therefore, the fluorescence signal produced by the binding interaction with dead cell DNA is proportional to cytotoxicity.
The mixture of HepG2 cell suspension and reagents were dispensed at 600cells/6 ul/well in 1536-well tissue culture treated black solid bottom plates using a Multidrop dispenser. After the assay plates were incubated at a 37 C/5% CO2 incubator for 5 hours, 23 nL of compounds dissolved in DMSO, positive and negative controls was transferred to the assay plate by a pintool work station. The plates were incubated at 37 C for 40 hours. The fluorescence intensity were measured at 0h, 8h, 16h, 24h, 32h and 40h time points using ViewLux plate reader during compound treatment.
Potency is the fitted concentration of half-maximal effect.

Compound | Potency | cytotoxicity increase
CCCCCC[C@@H](CCC)C(=O)O | inactive | 
CC(C=O)Cc1ccc(C(C)C)cc1 (stereo not given) | inactive | 
CC(C)N1C(=O)c2ccccc2C1=O | inactive | 
O=[N+]([O-])c1ccc(Oc2ccc([N+](=O)[O-])cc2)cc1 | inactive | 
O=C(O)C1CCC1 | inactive | 
Cc1c(F)cc2c(=O)c(C(=O)O)cn3c2c1CCC3C (stereo not given) | inactive | 
CC(=O)CCc1ccc(O)cc1 | inactive | 
NC(CS)C(=O)O (stereo not given) | inactive | 
CCCCCCCCCCCl | inactive | 
CC(=O)N[C@@H](CCC(N)=O)C(=O)O | inactive | 
CSc1ccc(C=O)cc1 | inactive | 
CCn1c(=O)c2c(nc(/C=C/c3ccc(OC)c(OC)c3)n2C)n(CC)c1=O | inactive | 
CO[Si](OC)(OC)OC | inactive | 
CCCc1ccc(N)cc1 | inactive | 
NC(=O)c1c(Cl)cccc1Cl | inactive | 
CC(C)(C)N(CCO)CCO | inactive | 
OC/C=C/c1ccccc1 | inactive | 
C#CC(O)CCCCC (stereo not given) | inactive | 
Nc1ccc2cc(S(=O)(=O)O)ccc2c1 | inactive | 
N#CCN(CC#N)CCN(CC#N)CC#N | inactive | 

Compound | Potency | cytotoxicity increase
CCCc1ccccc1O | inactive | 
COc1ccc(NC(C)=O)cc1 | inactive | 
COc1nc(C)nc(N)n1 | inactive | 
COC(=O)CCCCCCCCC(=O)OC | inactive | 
CN(C)C(=O)C(CCN1CCC(O)(c2ccc(Cl)cc2)CC1)(c1ccccc1)c1ccccc1 | 19 µM (active) | 
Nc1nc2c(ncn2CCC(CO)CO)c(=O)[nH]1 | inactive | 
OCCCCCCO | inactive | 
C1C2OC2C2C1C1CC2C2OC12 (stereo not given) | inactive | 
CCCCCN(CCCCC)C(=O)C(CCC(=O)O)NC(=O)c1ccc(Cl)c(Cl)c1 (stereo not given) | inactive | 
CCCCCCCCCCCCCCC | inactive | 
CC(C)=CC(=O)O | inactive | 
C=C(C)C1CC=C(C)C(O)C1 (stereo not given) | inactive | 
Cc1onc(-c2ccccc2)c1-c1ccc(S(N)(=O)=O)cc1 | inactive | 
C1COCCO1 | inactive | 
O=c1[nH]c(=O)n([C@H]2O[C@H](CO)[C@@H](O)[C@@H]2O)cc1/C=C\Br | inactive | 
CCCC(=O)O[C@]1(C(=O)CCl)[C@@H](C)C[C@H]2[C@@H]3CCC4=CC(=O)C=C[C@]4(C)[C@@]3(F)C(=O)C[C@@]21C | inactive | 
Nc1cc(N)cc(C(=O)O)c1 | inactive | 
OC[C@H]1O[C@@H]2O[C@H]3[C@H](O)[C@@H](O)[C@@H](O[C@H]4[C@H](O)[C@@H](O)[C@@H](O[C@H]5[C@H](O)[C@@H](O)[C@@H](O[C@H]6[C@H](O)[C@@H](O)[C@@H](O[C@H]7[C@H](O)[C@@H](O)[C@@H](O[C@H]8[C@H](O)[C@@H](O)[C@@H](O[C@H]9[C@H](O)[C@@H](O)[C@@H](O[C@H]1[C@H](O)[C@H]2O)O[C@@H]9CO)O[C@@H]8CO)O[C@@H]7CO)O[C@@H]6CO)O[C@@H]5CO)O[C@@H]4CO)O[C@@H]3CO | inactive | 
NC(=S)Nc1cccc2ccccc12 |  | 0.974% [at 6.97 µM] (inactive)
COc1cc(C(=O)N2CCOCC2)cc(OC)c1OC | inactive | 
